In PubChem BioAssay (NCI):
This is part of a sample that, as a whole, favours compounds with a hit. Of some 83,000 tested, about 20% had one in any assay.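 Testing used 96-well plates and a 48-hour single-concentration exposure. Example: -40 means 40% of the starting cells died.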 Unmarked numbers belong to inactive results. Active and inactive are the calls of the source. Rule for the calls: active = growth percent below 10; inactive = the rest.

What follows are compounds tested on MDA-MB-468 breast (assay: NCI-60 one-dose screen, 48 h (100 = growth as untreated, 0 = no growth, -100 = all killed)). Conditions: 10 µM unless noted.
Compound `O=C1N=c2ccccc2=C1c1sc(=S)n(C2CC(=O)N(c3ccc(Cl)cc3)C2=O)c1O` (stereo not given) has a growth of 95.2%.
`Cc1ccc(NC(=O)c2nc(S(C)(=O)=O)oc2-c2ccc(F)cc2)cc1Nc1ccc2ncn(C)c(=O)c2c1` gave a growth of 16.8%.
For `CN([N-]C(=O)CC(=O)[N-]N(C)C(=S)c1ccccc1)C(=S)c1ccccc1.[Cu+2]`, the growth was -58% (active).
Work on `CCC(c1ccc(OC)cc1)C(CC)c1ccc(OCC[N+](C)(C)C)cc1` (stereo not given) yielded a growth of 19.3%.
In the case of `CCOC(=O)c1ccc(NC(=O)NC2=NCCS2)cc1`, the growth is reported as 29.6%.
Compound `COc1ccc(-c2cn[nH]c2-c2cc(OC)c3c(c2)OCO3)cc1` has a growth of 36.1%.
For `C[C@@H]1C[C@H]2C(=O)OCC(NC(=O)[C@H](Cc3cc(F)cc(F)c3)NC(=O)Nc3ccc(Cl)cc3F)C(=O)N3CCC[C@H]3C(=O)N3CCCC[C@H]3C(=O)N[C@@H](C)C(=O)N2C1` (stereo not given in full), the growth was -6.95% (active).
`C=C[C@]1(C)C=C2C(=O)[C@@]3(O)OC[C@@]4(CCCC(C)(C)C43O)C2(O)C(O)C1` (stereo not given in full) was tested, and the growth was -18.7% (active).
`Cc1c2ccncc2c(C)c2c1c1cc(CO)ccc1n2C` was tested, and the growth was -46.1% (active).
`CCCNC(=O)Oc1ccc(/C(=C(/C)Cc2ccc(OC)cc2)c2ccc(OCCN3CCCCC3)cc2)cc1` showed a growth of 79.6%.
`CCOC(=O)Nc1cccc(-n2cnc3cc(-c4ccc(O)cc4)ccc32)c1` showed a growth of 20.4%.
In the case of `COC(=O)/C=C/C(=O)c1cc(C)cc(C)c1O`, the growth is reported as 110%.
With `O=C(Nc1ccccc1Cl)c1c[nH]c(=O)c(-c2ccc(N3CCCOC4(CC4)C3)cc2)c1` the growth was 9.39% (active).
`O=C(Nc1ccc(Cl)c(Cl)c1)OCn1ncc2ccc([N+](=O)[O-])cc21` was tested, and the growth was 87%.
Work on `CCN(CC)CCCOC(=O)Nc1ccccc1Cl` yielded a growth of 107%.
Compound `Cc1ccc(CSc2nc(-c3ccc(Cl)cc3)c(C#N)c(N3CCOCC3)n2)cc1` has a growth of 84%.
In the case of `O=C(CI)OCC(COC(=O)CI)OC(=O)CI`, the growth is reported as 51.6%.
With `CS(=O)(=O)Nc1cc(-c2cc3ncc(C#N)c(Nc4ccc(Oc5ccccc5)c(Cl)c4)c3s2)cnc1Cl` the growth was 43.3%.
In the case of `COc1ccccc1Cn1cc2c(c1-c1ccccc1)CCc1cnoc1-2`, the growth is reported as 10.9%.
`CCCCCCCCCCCCCCCC[N+](C)(CCO)Cc1cnc[nH]1` (stereo not given) was tested, and the growth was -16% (active).
With `C[C@@H]1C(=O)N(C[C@H](Cc2ccccc2)NC(=O)OCc2ccccc2)[C@]1(Cc1ccccc1)C(=O)OC(C)(C)C` the growth was 46.7%.
Compound `O=C1/C(=C/c2ccccc2)CCC/C1=C\c1ccccc1` has a growth of 63.2%.
`O=C(Cc1ccc(Nc2ccnc(C(F)(F)F)c2)cc1)N/N=C/c1ccccc1O` was tested, and the growth was 8.1% (active).
Work on `COc1cccc(/C=N/N=C(N)N)c1` yielded a growth of 90%.
In the case of `COc1cc(-c2nc(SCCC(C)C)nc(N3CCOCC3)c2C#N)cc(OC)c1OC`, the growth is reported as 98.2%.
